Source: publication PMC3315485, “Probing the Informational and Regulatory Plasticity of a Transcription Factor DNA–Binding Domain”
Substitutions are numbered along the chain they refer to.

What follows are sequences tested against T1, MarA RTR (Escherichia coli, UniProt P0ACH5 1-127, W40R;Q43T) (assay: MITOMI; MITOMI, 295 K (22 C); buffer, salt and pH not stated in the material; high values mean tight binding). Conditions: protein: ivt; label: fluorescent; dsDNA, one strand shown.
T1 sequence: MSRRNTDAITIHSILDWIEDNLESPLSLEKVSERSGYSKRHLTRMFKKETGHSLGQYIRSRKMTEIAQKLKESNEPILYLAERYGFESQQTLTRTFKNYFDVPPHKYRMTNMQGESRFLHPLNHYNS
Outline: (§1)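 Association constants were determined by MITOMI and are expressed for each site relative to the site with the highest affinity for the same protein variant. The MarA protein variants were made with the RTS E. coli HY kit by in vitro transcription and translation and labelled through addition of tRNA-lys-bodipy-fl. Testing covered 64 synthesized mar binding site variants, with fluorescence read on Genepix at 295K.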
ATGTCCCGTTTTGCTAAAT was tested, and the binding signal was 0.848 Ka relative to the best site of the variant. In the case of ATGGAGCGTTTTGCTAAAT, the binding signal was 0.191 Ka relative to the best site of the variant. For ATGGCGCGTTTTGCTAAAT, the binding signal was 0.685 Ka relative to the best site of the variant. In the case of ATGAGTCGTTTTGCTAAAT, the binding signal was 0.173 Ka relative to the best site of the variant. For ATGCTTCGTTTTGCTAAAT, the binding signal was 0.723 Ka relative to the best site of the variant. With ATGGAACGTTTTGCTAAAT the binding signal was 0.23 Ka relative to the best site of the variant. In the case of ATGACACGTTTTGCTAAAT, the binding signal was 0.249 Ka relative to the best site of the variant. In the case of ATGCTCCGTTTTGCTAAAT, the binding signal was 0.201 Ka relative to the best site of the variant. With ATGCGTCGTTTTGCTAAAT the binding signal was 0.153 Ka relative to the best site of the variant. For ATGCCGCGTTTTGCTAAAT, the binding signal was 0.245 Ka relative to the best site of the variant. In the case of ATGCGGCGTTTTGCTAAAT, the binding signal was 0.255 Ka relative to the best site of the variant. In the case of ATGACTCGTTTTGCTAAAT, the binding signal was 0.469 Ka relative to the best site of the variant. With ATGAATCGTTTTGCTAAAT the binding signal was 0.214 Ka relative to the best site of the variant. In the case of ATGTGACGTTTTGCTAAAT, the binding signal was 0.173 Ka relative to the best site of the variant. For ATGTACCGTTTTGCTAAAT, the binding signal was 0.989 Ka relative to the best site of the variant. With ATGCAGCGTTTTGCTAAAT the binding signal was 0.149 Ka relative to the best site of the variant. With ATGAAACGTTTTGCTAAAT the binding signal was 0.323 Ka relative to the best site of the variant. With ATGATTCGTTTTGCTAAAT the binding signal was 0.208 Ka relative to the best site of the variant. With ATGTGCCGTTTTGCTAAAT the binding signal was 0.201 Ka relative to the best site of the variant. ATGTCTCGTTTTGCTAAAT was tested, and the binding signal was 0.642 Ka relative to the best site of the variant. In the case of ATGAAGCGTTTTGCTAAAT, the binding signal was 0.204 Ka relative to the best site of the variant. In the case of ATGACGCGTTTTGCTAAAT, the binding signal was 0.382 Ka relative to the best site of the variant. With ATGTAGCGTTTTGCTAAAT the binding signal was 0.685 Ka relative to the best site of the variant. In the case of ATGCACCGTTTTGCTAAAT, the binding signal was 0.202 Ka relative to the best site of the variant. In the case of ATGGTACGTTTTGCTAAAT, the binding signal was 0.222 Ka relative to the best site of the variant. With ATGGACCGTTTTGCTAAAT the binding signal was 0.154 Ka relative to the best site of the variant. In the case of ATGGGTCGTTTTGCTAAAT, the binding signal was 0.203 Ka relative to the best site of the variant. With ATGTGGCGTTTTGCTAAAT the binding signal was 0.165 Ka relative to the best site of the variant. In the case of ATGGCCCGTTTTGCTAAAT, the binding signal was 1 Ka relative to the best site of the variant. In the case of ATGGTGCGTTTTGCTAAAT, the binding signal was 0.183 Ka relative to the best site of the variant.

Each sequence was assayed against T2, MarA SAR (Escherichia coli, UniProt P0ACH5 1-127, W40S;Q43A) in the same assay as above. Conditions: protein: ivt; label: fluorescent; dsDNA, one strand shown.
T2 sequence: T1 sequence with R40S, T43A
Outline: as §1
ATGTCCCGTTTTGCTAAAT was tested, and the binding signal was 0.233 Ka relative to the best site of the variant. ATGGAGCGTTTTGCTAAAT was tested, and the binding signal was 0.506 Ka relative to the best site of the variant. In the case of ATGCTGCGTTTTGCTAAAT, the binding signal was 0.521 Ka relative to the best site of the variant. ATGGCGCGTTTTGCTAAAT was tested, and the binding signal was 0.973 Ka relative to the best site of the variant. In the case of ATGAGTCGTTTTGCTAAAT, the binding signal was 0.944 Ka relative to the best site of the variant. With ATGCTTCGTTTTGCTAAAT the binding signal was 0.508 Ka relative to the best site of the variant. For ATGGAACGTTTTGCTAAAT, the binding signal was 0.646 Ka relative to the best site of the variant. For ATGACACGTTTTGCTAAAT, the binding signal was 0.637 Ka relative to the best site of the variant. With ATGCTCCGTTTTGCTAAAT the binding signal was 0.548 Ka relative to the best site of the variant. With ATGCGTCGTTTTGCTAAAT the binding signal was 0.552 Ka relative to the best site of the variant. ATGCCGCGTTTTGCTAAAT was tested, and the binding signal was 0.468 Ka relative to the best site of the variant. For ATGCGGCGTTTTGCTAAAT, the binding signal was 0.379 Ka relative to the best site of the variant. For ATGACTCGTTTTGCTAAAT, the binding signal was 0.657 Ka relative to the best site of the variant. With ATGAATCGTTTTGCTAAAT the binding signal was 0.481 Ka relative to the best site of the variant. For ATGTGACGTTTTGCTAAAT, the binding signal was 0.165 Ka relative to the best site of the variant. In the case of ATGTACCGTTTTGCTAAAT, the binding signal was 0.25 Ka relative to the best site of the variant. With ATGCAGCGTTTTGCTAAAT the binding signal was 0.357 Ka relative to the best site of the variant. ATGAAACGTTTTGCTAAAT was tested, and the binding signal was 0.852 Ka relative to the best site of the variant. With ATGATTCGTTTTGCTAAAT the binding signal was 0.807 Ka relative to the best site of the variant. With ATGTGCCGTTTTGCTAAAT the binding signal was 0.236 Ka relative to the best site of the variant. ATGTCTCGTTTTGCTAAAT was tested, and the binding signal was 0.259 Ka relative to the best site of the variant. In the case of ATGAAGCGTTTTGCTAAAT, the binding signal was 0.677 Ka relative to the best site of the variant. With ATGACGCGTTTTGCTAAAT the binding signal was 0.905 Ka relative to the best site of the variant. With ATGTAGCGTTTTGCTAAAT the binding signal was 0.152 Ka relative to the best site of the variant. ATGCACCGTTTTGCTAAAT was tested, and the binding signal was 0.497 Ka relative to the best site of the variant. For ATGGTACGTTTTGCTAAAT, the binding signal was 0.797 Ka relative to the best site of the variant. With ATGGACCGTTTTGCTAAAT the binding signal was 0.573 Ka relative to the best site of the variant. With ATGGGTCGTTTTGCTAAAT the binding signal was 0.534 Ka relative to the best site of the variant. In the case of ATGTGGCGTTTTGCTAAAT, the binding signal was 0.152 Ka relative to the best site of the variant. With ATGGGACGTTTTGCTAAAT the binding signal was 0.498 Ka relative to the best site of the variant. For ATGGCCCGTTTTGCTAAAT, the binding signal was 0.552 Ka relative to the best site of the variant. ATGGTGCGTTTTGCTAAAT was tested, and the binding signal was 0.784 Ka relative to the best site of the variant.

What follows are sequences tested against T3, MarA TRR (Escherichia coli, UniProt P0ACH5 1-127, W40T;Q43R) in the same assay as above. Conditions: protein: ivt; label: fluorescent; dsDNA, one strand shown.
T3 sequence: T1 sequence with R40T, T43R
Outline: as §1
In the case of ATGTCCCGTTTTGCTAAAT, the binding signal was 0.399 Ka relative to the best site of the variant. ATGGAGCGTTTTGCTAAAT was tested, and the binding signal was 0.392 Ka relative to the best site of the variant. ATGCTGCGTTTTGCTAAAT was tested, and the binding signal was 0.588 Ka relative to the best site of the variant. In the case of ATGGCGCGTTTTGCTAAAT, the binding signal was 0.415 Ka relative to the best site of the variant. ATGAGTCGTTTTGCTAAAT was tested, and the binding signal was 0.446 Ka relative to the best site of the variant. ATGCTTCGTTTTGCTAAAT was tested, and the binding signal was 0.576 Ka relative to the best site of the variant. In the case of ATGGAACGTTTTGCTAAAT, the binding signal was 0.432 Ka relative to the best site of the variant. In the case of ATGACACGTTTTGCTAAAT, the binding signal was 0.369 Ka relative to the best site of the variant. In the case of ATGCTCCGTTTTGCTAAAT, the binding signal was 0.445 Ka relative to the best site of the variant. ATGCGTCGTTTTGCTAAAT was tested, and the binding signal was 0.435 Ka relative to the best site of the variant. In the case of ATGCCGCGTTTTGCTAAAT, the binding signal was 0.561 Ka relative to the best site of the variant. For ATGCGGCGTTTTGCTAAAT, the binding signal was 0.501 Ka relative to the best site of the variant. ATGACTCGTTTTGCTAAAT was tested, and the binding signal was 0.382 Ka relative to the best site of the variant. With ATGAATCGTTTTGCTAAAT the binding signal was 0.309 Ka relative to the best site of the variant. With ATGTGACGTTTTGCTAAAT the binding signal was 0.413 Ka relative to the best site of the variant. With ATGTACCGTTTTGCTAAAT the binding signal was 0.417 Ka relative to the best site of the variant. For ATGCAGCGTTTTGCTAAAT, the binding signal was 0.477 Ka relative to the best site of the variant. ATGAAACGTTTTGCTAAAT was tested, and the binding signal was 0.36 Ka relative to the best site of the variant. For ATGATTCGTTTTGCTAAAT, the binding signal was 0.453 Ka relative to the best site of the variant. In the case of ATGTGCCGTTTTGCTAAAT, the binding signal was 0.407 Ka relative to the best site of the variant. With ATGTCTCGTTTTGCTAAAT the binding signal was 0.462 Ka relative to the best site of the variant. For ATGAAGCGTTTTGCTAAAT, the binding signal was 0.338 Ka relative to the best site of the variant. For ATGACGCGTTTTGCTAAAT, the binding signal was 0.302 Ka relative to the best site of the variant. In the case of ATGTAGCGTTTTGCTAAAT, the binding signal was 0.356 Ka relative to the best site of the variant. In the case of ATGCACCGTTTTGCTAAAT, the binding signal was 0.449 Ka relative to the best site of the variant. With ATGGTACGTTTTGCTAAAT the binding signal was 0.39 Ka relative to the best site of the variant. In the case of ATGGACCGTTTTGCTAAAT, the binding signal was 1 Ka relative to the best site of the variant. ATGGGTCGTTTTGCTAAAT was tested, and the binding signal was 0.334 Ka relative to the best site of the variant. In the case of ATGTGGCGTTTTGCTAAAT, the binding signal was 0.493 Ka relative to the best site of the variant. ATGGGACGTTTTGCTAAAT was tested, and the binding signal was 0.361 Ka relative to the best site of the variant. For ATGGCCCGTTTTGCTAAAT, the binding signal was 0.382 Ka relative to the best site of the variant. For ATGGTGCGTTTTGCTAAAT, the binding signal was 0.382 Ka relative to the best site of the variant.
